Activity calls are given as the source filed them. Rule as the data show it: active = fold change mostly below about -2 (no sharp cut-off); inactive = mostly above about -1.8.

The assay in a line: TERT promoter activity modulators, primary screen, cell-based, luciferase reporter, human (AID 1259240). The note with it: A2780 TERT promoter luciferase reporter, 16 h; at 20 µM, fold versus average of vehicle-only wells.
With `Fc1ccc(CNc2nnc(Cc3ccncc3)c3ccccc23)cc1`, the fold change is -1.53 (inactive). As for `CC(C)c1ccc(NC(=O)Nc2ccc3snnc3c2)cc1`, the fold change is -1.62 (inactive). As for `Cc1ccc(CN2C(=O)/C(=C/c3c(NCCO)nc4ccc(C)cn4c3=O)SC2=S)cc1`, the fold change was -1.97 (inactive). On the same count and under the same terms, the figure for `O=C(CCN1C(=O)c2ccccc2S1(=O)=O)Nc1cc(Cl)ccc1Cl` is 1.22 (inactive). Turning to `O=c1oc2cc(O)ccc2cc1-c1nnc(Nc2ccccc2)s1`, the result was active. As to `CCCCNC(=O)c1ccc(CNc2c(NC3CCCC3)c(=O)c2=O)cc1`, the fold change is 1.11 (inactive).

Regarding `Cc1cc(Cl)ccc1OCc1nc(-c2ccc(-n3cccc3)cc2)no1`, the fold change is -1.5 (inactive).

In the case of `COc1cc2nc(CN3C(=O)c4ccccc4C3=O)oc(=O)c2cc1OC`, the fold change is -2.87 (active). For `Cc1cc(C)cc(CC(CC(=O)Nc2nccs2)C(=O)Nc2nccs2)c1` (centres undefined), the fold change was 1.18 (inactive).

Consider `CCOc1ccc(Oc2nc(NC(C)(C)C)nc(N3CCOCC3)n2)nn1`, for which the fold change is 1.49 (inactive). `O=C(NCc1ccccc1Cl)c1c(-n2cccc2)sc2c1CCC2`: the fold change is -1.05 (inactive). For the compound `CN(C)c1nc(C(N)=O)nc(N2CCOCC2)n1`, the fold change was 1.62 (inactive). Still for that read-out and setting: for `CCS(=O)(=O)Nc1ccc(C2=NN(S(C)(=O)=O)C(c3ccco3)C2)cc1` (centres undefined) the value was -1.18 (inactive). For the compound `COc1cc2c(c(OC)c1)C(c1cccc3ccccc13)CC(=O)N2` (centres undefined), the fold change was -1.05 (inactive). Still for that read-out and setting: for `CCN(CC)S(=O)(=O)c1ccc2c(c1)N(CC(=O)NC1CC1)C(=O)CO2` the value was -1.73 (inactive); for `c1ccc(COc2ccc(Oc3nc(N4CCOCC4)nc(N4CCOCC4)n3)nn2)cc1`, -1.03 (inactive); for `O=C(Nc1ccc(F)c(F)c1)C1CCCN1S(=O)(=O)c1cccc2nsnc12` (centres undefined), -1.3 (inactive).

`CCS(=O)(=O)N1N=C(c2ccc(NS(C)(=O)=O)cc2)CC1c1ccccc1` (centres undefined): the fold change was 1.35 (inactive). For `CCC(C)(C)C(=O)Nc1nc2c(s1)C(=O)CC(C)(C)C2`, the fold change is 1.17 (inactive).

As for `Cc1ccc(N2CCN(c3cc(C)nc4ncnn34)CC2)c(C)c1`, the fold change was -1.38 (inactive). On the same count and under the same terms, for `CN1C(C(=O)c2ccccc2)=C(OC(=O)c2ccc(F)cc2)c2ccccc2S1(=O)=O` the value was 1.16 (inactive); for `OCCOCCn1c(-c2ccccc2)nc(=S)c2c1CCCC2`, -1.03 (inactive).

Regarding `COc1ccc(/C=C/c2nc3scc(-c4cccs4)c3c(=O)o2)cc1`, the fold change is -1.6 (inactive). Consider `CC(CCc1ccco1)NC(=O)Cn1ncc2c1-c1ccccc1OC2` (centres undefined), for which the fold change is 1.12 (inactive).

Take `C=CCn1c(Oc2ccc(C(=O)OC)cc2)nc2c1c(=O)n(C)c(=O)n2C`: the fold change was -2.04 (active).

As for `Cc1[nH]nc2c1C(c1ccccc1F)NC2=O` (centres undefined), the fold change is -1.71 (inactive). Consider `CCOc1ccc(-n2c(O)cnc2Nc2nc(C)cc(C)n2)cc1`, for which the fold change is -1.65 (inactive). For `O=C1CC(c2cc(Br)cs2)c2cc3c(cc2N1)OCO3` (centres undefined), the fold change is 1.13 (inactive). Same read-out and setting: for `O=c1c(O)c(-c2ccc3c(c2)OCO3)oc2ccccc12` the value was 1 (inactive). Same read-out and setting: for `O=C(CSc1ncnc2ccccc12)Nc1cccc(F)c1` the value was 1.32 (inactive); for `O=C(CSc1nc(-c2ccco2)cc(C(F)(F)F)n1)N1CCSCC1`, -1.96 (inactive); for `CCOC(=O)/C(=N\OC)c1cn2cc(Br)ccc2n1`, 1.2 (inactive).

For the compound `O=C(NCCc1c[nH]c2ccccc12)c1ccc(NC2=NC3CS(=O)(=O)CC3S2)cc1` (centres undefined), the fold change is -1.35 (inactive). Consider `O=c1[nH]c(CN2CCN(CCO)CC2)nc2ccccc12`, for which the outcome was inactive.

With `C=CCOc1cccc(C2c3c(oc4ccccc4c3=O)C(=O)N2c2nc(C)c(C(C)=O)s2)c1` (centres undefined), the fold change is 1.02 (inactive).

For `COC(=O)c1cc(NS(=O)(=O)c2cccc3cccnc23)cc(C(=O)OC)c1`, the fold change is -1.91 (inactive).

Take `CCN(CC)CCNc1nc2c(c(=O)[nH]c(=O)n2C)n1Cc1cccc(C)c1`: the fold change is -1.42 (inactive).

With `CCNC(=O)CC1C(=O)N(c2ccc(F)cc2)C(=O)N1CCC(C)C` (centres undefined), the fold change was 1.24 (inactive).

As for `CC(NC(=O)c1cnn2c(C(F)F)cc(-c3ccccc3)nc12)c1ccccc1` (centres undefined), the fold change is -1.39 (inactive).

Values taken from PubChem BioAssay AID1259240 (Keith Lab, Institute of Cancer Science, University of …, 2017).
